In PubChem BioAssay AID488789 (Broad Institute, 2010):
Results with a measured potency or affinity are listed apart. Records with an inconclusive call do not appear.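 How the source made its calls: active means samples whose fitted half-maximal inhibition concentration is no more than ten times the top valid dose tested; inconclusive means flat response between -70 and -30, or invalid curve fit; inactive means flat within 30 of zero, potency above limit, or signal rising.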

Target: Trypsin (Sus scrofa) (UniProt P00761)
Sequence (P00761 whole entry, looked up): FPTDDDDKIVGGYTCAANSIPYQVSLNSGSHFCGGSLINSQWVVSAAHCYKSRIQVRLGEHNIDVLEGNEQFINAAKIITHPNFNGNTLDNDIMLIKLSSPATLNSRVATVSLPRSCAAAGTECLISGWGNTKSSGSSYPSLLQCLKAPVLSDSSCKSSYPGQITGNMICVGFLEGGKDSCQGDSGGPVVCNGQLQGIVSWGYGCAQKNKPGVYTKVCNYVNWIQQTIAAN
Assay: trypsin protease activity blockade – biochemical, quenched peptide fluorescence, cherry-pick, selectivity assay for Rce1 protease inhibitor project, dose response (AID 488789)
Settings: porcine trypsin, quenched peptide cleavage fluorescence; series mostly up to 10 µM; activity change, negative = inhibition: at the top concentration

Activity change, negative = inhibition, inactive:
CCn1cc(C(=O)N[C@H](C)c2ccccc2)c(=O)c2cc(F)c(N3CCN(C)CC3)cc21 6.94%
Cc1cc(N2CCOCC2)n2cc(-c3ccccc3)nc2n1 -0.296%
Cc1ccc(C2(COC(=O)C(C)C)CO2)c(OC(=O)C(C)C)c1 (configuration not stated) 8.63%
COC(C[C@@H]1O[C@@H]1C(=O)[C@@H](C)OCc1ccccc1)OC -0.595%
O=C(Cn1c2ccccc2c(=O)c2ccccc21)Nc1ccccc1F -4.99%
Cc1cccc(N2C(=O)c3cccc4c(N5CCCCC5)c([N+](=O)[O-])cc(c34)C2=O)c1C 10.5%
CC1Oc2ccccc2C=C1/C=N/NC(=O)[C@@H](C)NC(=O)OC(C)(C)C (some centres not stated) 1.9%
CCCCN(C)CCNC(=O)c1cc2c(-c3cccc(OC)c3)nn(C)c2s1 -9.5%
C#CCNC(=O)C1=C[C@@H](C2CCCCC2)C[C@@H](OCc2ccc(CO)cc2)O1 12.6%
O=C(Nc1ccc(F)cc1)Oc1ccccc1N1CCOCC1 -3.6%
COc1ccc2[nH]c(C(=O)NCCCn3ccnc3)cc2c1 10.5%
CCN(C(=O)COC(=O)c1cc(-c2cccs2)nc2ccccc12)C1CCS(=O)(=O)C1 (configuration not stated) 7.15%
COc1ccc(Cn2c(N)c(S(=O)(=O)c3cccs3)c3nc4ccccc4nc32)cc1 10.7%
O=C(Nc1cccc2ccccc12)c1ccc(OC(=S)N2CCOCC2)cc1 1.01%
COC(=O)Cn1c(CCC(=O)O)ccc1-c1ccccc1 -7.92%
O=C(NCCc1c[nH]c2ccccc12)OCCSS(=O)(=O)O -8.16%
CC(C)CNC(=O)Nc1ccc(F)c(Cl)c1 7.58%
CCCCCCCCCCOC(=O)Cn1c(COc2ccc(C)cc2)[n+](C)c2ccccc21 0.202%
COC(=O)c1nc(N)sc1-c1ccc(Cl)c(Cl)c1 -6.59%
Cc1nc(SC(C(=O)c2ccccc2)c2ccccc2)nc2ccccc12 (configuration not stated) 3.6%
COC(C/C=C/[C@H](O)[C@@H](C)OCc1ccccc1)OC 3.98%
CN(C)CCCN(C(=O)c1cc(-c2cccs2)nc2ccccc12)c1nc2ccc(F)cc2s1 -3.8%
c1ccc(Nc2cccc(Nc3ccccc3)n2)cc1 19.8%
COCCCNC(=S)NCCNc1nc2cc(C)cc(C)c2cc1C#N 1.37%
CC1(c2ccc(OCC#N)cc2)C=C(c2ccc(OCC#N)cc2)n2nc(C(F)(F)F)nc2N1 (configuration not stated) 5.89%
CN(C)CC(C)(C)CNC(=S)NCc1ccc2c(c1)OCO2 17.4%
NC(=O)CSC1=Nc2ccccc2C2=NC(c3ccccc3)C(=O)N12 (configuration not stated) -14.2%
Cc1ccc(NS(=O)(=O)c2ccc(NC(=O)N3CCCCC3)cc2)cc1 -2.65%
O=C(Nc1ccccc1N1CCOCC1)C1CCN(S(=O)(=O)c2ccc(F)cc2)CC1 0.788%
CCCC(=O)N1CCN(c2ccc(NC(=O)c3cc4ccccc4o3)cc2Cl)CC1 -6.19%
COc1ccc(-c2cc(C(F)(F)F)nc(SCC(=O)N(C)Cc3cn(C)nc3C)n2)cc1OC -7.78%
CCN(CC)CCNC(=O)CSc1c2c(nc3cc(Cl)ccc13)CCCC2 2.82%
CCOC(=O)c1cc(-c2ccccc2)sc1NC(=O)C(C)Sc1nnnn1C (configuration not stated) 7.62%
CN(C(=O)c1ccc2c(c1)SC1=NS(=O)(=O)CCN12)C(c1ccccc1)c1ccccc1 7.2%
CCC1(c2ccccc2)NC(=O)N(CC(=O)Nc2ccc3c(C)cc(=O)oc3c2)C1=O (configuration not stated) 9.62%
COc1ccc(N2CCN(C(=O)c3cc(-c4cccs4)nc4ccccc34)CC2)cc1 -3.39%
CSc1nnc(-c2sc(-c3ccccc3)nc2C)n1C 12.8%
